12-hLO inh = inhibitors of human 12-lipoxygenase (ALOX12). P18054. purified 12-hLO, xylenol orange hydroperoxide absorbance. Potency, µM (titrated, usually from 57.1 µM), for inactives: top-dose activity change, negative = inhibition, usual class: inhibitors. 150,000 tested, 0.12% active. AID 1452; note: potency is the fitted concentration of half-maximal effect; nearly all actives have a fitted effect of over 55% in size
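Purified human 12hLO (150 nM final) was preincubated with compounds for 15 min at room temperature in 25 mM Hepes pH 7.0, 0.01% Triton X-100, then reacted with 40 uM arachidonic acid for 30 min. Hydroperoxide was detected with ferrous iron/xylenol orange.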
IMPase cell inh = membrane-permeable compound that blocks inositol monophosphatase. inhibition (IP1 accumulation), % at 46.1 µM. AID 901. CHO-M1 cells, IP1 accumulation, HTRF TR-FRET ratio. 120,000 tested, under 10 active. P97697; active = well fitted curve in the direction sought with a large enough effect in the signal ratio, not every such curve was filed as active; inconclusive = small, poorly fitted or top-dose-only effect, or a change in a side signal; inactive = no such curve, though single readings can be large or run the other way; the % refers to the signal ratio;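 note: cells stimulated with carbachol in lithium chloride buffer; plate controls were DMSO basal wells for no effect and reference inhibitor wells for full effect; higher means more IMPase inhibition seen as more IP1 and lower FRET ratio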
Target sequence (P97697 whole entry, looked up): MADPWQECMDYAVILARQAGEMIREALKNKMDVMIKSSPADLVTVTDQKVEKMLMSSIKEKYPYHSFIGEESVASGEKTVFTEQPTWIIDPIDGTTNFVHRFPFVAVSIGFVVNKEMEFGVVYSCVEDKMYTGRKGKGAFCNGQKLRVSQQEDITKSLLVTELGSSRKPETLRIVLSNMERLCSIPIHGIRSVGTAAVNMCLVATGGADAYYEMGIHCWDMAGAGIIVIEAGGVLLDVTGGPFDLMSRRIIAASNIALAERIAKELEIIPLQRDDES
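CHO-M1 cells (CHO stably expressing M1 receptor), compound up to 46 uM final, stimulated with carbachol (50 uM as added) in buffer with 50mM LiCl, pH 7.4, 30 min at 37C. Cytosolic IP1 read by TR-FRET; AC50 from Hill fits.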
15-hLO-2 inh = inhibitors of human 15-lipoxygenase 2 (ALOX15B). purified 15hLO-2, xylenol orange hydroperoxide absorbance. 110,000 tested, 0.56% active. Potency, µM (doses to about 57.1 µM), without a hit: at the highest dose activity change, negative = inhibition, usual class: inhibitors; note: potency is the fitted concentration of half-maximal effect; nearly all actives have a fitted effect of over 60% in size
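Enzyme 50 nM, AA 45 uM, 25 mM Hepes pH 7.5 + 0.01% Triton X-100; cpd preinc 15 min RT, rxn 90 min RT; stop/detect with 200 uM XO + 300 uM Fe(II) in 50 mM H2SO4, 30 min; A573/A405.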
PNC inhibitor = blocks assembly of the perinucleolar compartment; PC3M PTB-GFP, PNC prevalence imaging, 16 h; active compounds read low; activity change (PNC), negative = inhibition, % at 10 µM; 140,000 tested, 3.1% active;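 active = readout at or below -70, meaning at least 70% loss of cells showing the perinucleolar compartment, a nuclear body marking cancer cells; inconclusive = readout between -30 and a set limit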;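 note: plate controls were DMSO wells for no effect and camptothecin positive control wells for full effect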
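PC3M cells stably expressing PTB-GFP, 750–1000 cells/well, treated 16 h at 37 °C with compound (23 nl of library stock), in duplicate. After paraformaldehyde fixation and Hoechst stain, imaged at 20x; PNC prevalence scored by image analysis.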
* = called active by the depositor; ? = inconclusive; . = no result shown; [ ] = dose if it differs, or a comment. In the library only some 3% were active in any assay of this set; here they are far more common. Unless noted, calls come from the whole dose curve; as a rule, active = well fitted curve in the direction sought with a large enough effect; inconclusive = small, poorly fitted or top-dose-only effect, or another doubt; inactive = no such curve, though single readings can be large; an effect the other way counts as inactive or inconclusive. Unless noted, % is set by controls: 0 for no effect and ±100 for the full control effect.

SMILES | 12-hLO inh | IMPase cell inh | 15-hLO-2 inh | PNC inhibitor
C[C@H](N[C@@H](C)CCc1ccccc1)[C@H](O)c1ccc(O)cc1 | -2% | 7 | 11% | .
CC(=O)[O-].CC(=O)[O-].O.O.[Cd+2] | -11% | . | ? | .
C[CH2][Hg][S]c1ccccc1C(=O)O | ? | . | 0.63µM* | .
CC(C)c1cccc(O)c(=O)c1 | ? | . | 13µM* | .
CC(=O)[O][Hg][c]1ccccc1 | ? | . | 0.32µM* | .
C=CC(=O)OCC(CC)CCCC (stereo unspecified) | 2% | . | 5% | .
Cc1cc(NC(=O)CCC(=O)N2CCC3(CC2)OCCO3)no1 | 0% | -5 | -4% | -84*
C#CCN[C@@H](C)Cc1ccccc1 | -2% | -1 | -4% | .
Oc1cc2c(cc1O)[C@H]1c3ccccc3CN[C@H]1CC2 | -10% | -1 | 6.3µM* | .
CCOc1ccc2nc(N3CCC(C(=O)N4CCC5(CC4)OCCO5)CC3)sc2c1 | 3% | 1 | 1% | -103*
COC1=C[C@H]2[C@H]3Cc4ccc(OC)c(O)c4[C@@]2(CCN3C)CC1=O | -5% | 3 | -12% | .
CC(C)=CCC12CN3CCN(CC(C3)C1=O)C2 | 2% | 1 | -5% | -88*
CNC(=O)[C@@H]1C[C@H]1[C@@H](NP(=O)(c1ccccc1)c1ccccc1)c1ccccc1 | -3% | . | 3% | .
O=C1CC(=O)N(c2ccc3c(c2)OCO3)C(=O)N1 | -5% | -9 | 2% | -95*
COc1ccc(OCC(=O)N2CCN(Cc3ccc(SC)cc3)CC2)cc1 | . | 1 | . | .
COCCCOc1ccnc(CS(=O)c2nc3ccccc3[nH]2)c1C (stereo unspecified) | -10%[0.00818 µM] | . | 13µM* | .
COc1cc(/C=C/[N+](=O)[O-])ccc1O | -20% | . | . | -84*
Oc1ccc2c3c1O[C@@H]1c4[nH]c5c(c4C[C@@]4(O)[C@@H](C2)N(CC2CC2)CC[C@]314)C[C@]1(O)[C@@H]2Cc3ccc(O)c4c3[C@@]1(CCN2CC1CC1)[C@H]5O4 | -4% | 0 | 37% | .
C=CCn1c(O)c(C(CC)=NC(C)c2ccccc2)c(=O)[nH]c1=O (stereo unspecified) | -3% | 5 | -8% | -94*
O=c1[nH]c(=O)n(C2CCCCCC2)c(O)c1C=NCC1CCCO1 (stereo unspecified) | -2% | 13 | 1% | ?
S=C1NCCN1 | 0% | . | 6% | -85*
C[C@@](Br)(C(=O)O)[C@H](Br)C(=O)O | 3%[11.4 µM] | . | -3%[11.4 µM] | .
Cc1nc2ccccc2c(=O)n1-c1cccnc1 | 43% | -4 | 0% | 26
CCCn1nc2ccccc2c1P(=O)(N1CCOCC1)N1CCOCC1 | -2% | 3 | 1% | -90*
Cc1c(OCC(F)(F)F)ccnc1CS(=O)c1nc2ccccc2[nH]1 (stereo unspecified) | -11% | 4 | ? | -2
SMILES | 12-hLO inh | IMPase cell inh | 15-hLO-2 inh | PNC inhibitor
O=C1C=Cc2ccccc2C1=O | -24% | . | . | ?
CCC(C)N1C(=O)NC(=O)C2(Cc3c(ccc4ccccc34)N(C)C2)C1=O (stereo unspecified) | -18% | -1 | 5µM* | 20
O=C1CC(=O)N(c2ccc(Cl)cc2Cl)C(=O)N1 | ? | -7 | 2% | -127*
Cc1nc2ccccc2c(=O)n1-c1cccc(O)c1 | -7% | -7 | -5% | -107*
CN(C)C(=O)Cl | -3% | . | 6% | .
Cn1cccc1/C=C1\C(=O)NC(=O)N(CCC2=CCCCC2)C1=O | -8% | -10 | . | ?
CCOC(=O)c1c(C)n(Cc2ccccc2)c2ccc(OCC(O)Cn3nc(C)cc3C)cc12 (stereo unspecified) | -5% | . | . | -80*
COC(=O)C1=Nc2ccccc2/C1=C\c1c(O)n(-c2ccc(Br)cc2)c(=O)[nH]c1=O | ? | . | . | -124*
O=C(c1cc2c(s1)CCCC2)N1CCC2(CC1)OCCO2 | 1% | -1 | 7.9µM* | -26
CCc1ccc(-n2c(O)c(/C=N/N3CCCCC3c3cccnc3)c(=O)[nH]c2=O)cc1 (stereo unspecified) | -2% | -3 | . | -100*
O=C(O)CN1CCN(CC(=O)O)CC(=O)[O][Hg][O]C(=O)C1 | 0.28µM* | . | 0.32µM* | .
C=CCN1CC[C@@]23CCCC[C@@H]2[C@@H]1Cc1ccc(O)cc13 | -5% | 0 | 5% | .
CCOC(=O)c1c(C)n(Cc2ccccc2)c2ccc(OCC(O)Cn3nc(C)nc3C)cc12 (stereo unspecified) | 6% | 2 | 8% | -24
C=CCn1c(O)c(C(C)=Nc2ccc(N(C)C)cc2)c(=O)[nH]c1=O | -7% | 15 | 13% | -91*
COC(=O)C1=Nc2ccccc2/C1=C\c1c(O)n(-c2ccc(OC)cc2)c(=O)[nH]c1=O | ? | 13 | -9% | 67
C=CCN1CC[C@]23c4c5ccc(O)c4O[C@@H]2C(=O)CC[C@@]3(O)[C@H]1C5 | -5% | 0 | -6% | .
O=c1c2ccccc2ncn1-c1ccc([N+](=O)[O-])c(C(F)(F)F)c1 | 3% | . | . | -14
Clc1ccc(C(c2ccccc2Cl)C(Cl)(Cl)Cl)cc1 (stereo unspecified) | 0% | . | -1% | .
COc1cccc(-n2c(O)c(C=NCc3ccc4c(c3)OCO4)c(=O)[nH]c2=O)c1 | -3% | 0 | -2% | -6
O=C1NC(=O)N(CCC2=CCCCC2)C(=O)/C1=C\c1cccs1 | -15% | . | . | -86*
NC(=O)CI | -5% | 0 | ? | .
COc1ccccc1-n1c(O)c(C=NCc2ccc3c(c2)OCO3)c(=O)[nH]c1=O | -1% | 5 | -4% | -107*
O=P(NS(=O)(=O)c1ccc(Cl)cc1)(Oc1ccccc1)Oc1ccccc1 | 0% | -7 | . | -100*
C[C@@]12CC[C@H]3[C@@H](CCC4=C(O)C(=O)CC[C@]43C)[C@H]1CCC2=O | -7% | 3 | -9% | .
CCCC[N+]1(C)[C@@H]2CC(OC(=O)[C@@H](CO)c3ccccc3)C[C@H]1[C@H]1O[C@H]12 (stereo partly specified) | -3% | 19 | -9% | .
SMILES | 12-hLO inh | IMPase cell inh | 15-hLO-2 inh | PNC inhibitor
C=CCCC#N | -1% | . | -7% | .
COc1ccc(C(C)=O)cc1CC(C(=O)c1ccccc1)N(C)C (stereo unspecified) | 0% | 2 | . | -94*
[O-][Br+2]([O-])O | -2% | . | 3% | .
CCCc1nc2ccc(Br)cc2c(=O)n1-c1ccc([N+](=O)[O-])c(C(F)(F)F)c1 | 1% | 5 | . | -96*
CC1=C(O)C(=O)C=C2C1=CC=C1[C@]2(C)CC[C@@]2(C)C3C[C@](C)(C(=O)O)CC[C@@]3(C)CC[C@@]12C (stereo partly specified) | ? | . | 4µM* | .
N#C/C(=C\c1ccc(O)c(O)c1)C(N)=S | 13µM* | ? | 25µM* | .
COc1ccc(OCC(=O)N2CCN(C(C)C)CC2)cc1 | -4% | ? | . | -100*

Bioassay records (PubChem)
